{"source": "paper PMC7862700", "about": "“An all-to-all approach to the identification of sequence-specific readers for epigenetic DNA modifications on cytosine”", "assay_in_all_cases": "DAPPL (digital affinity profiling via proximity ligation, sequencing); 10 mM Tris-HCl pH 7.5, 50 mM NaCl, 1 mM DTT, 4% glycerol, room temperature, 30 min; GST-TFs on glutathione beads, 16-mer random dsDNA library, 0.1% formaldehyde crosslink after washing; high values mean tight binding", "key": {"FLI1": {"biological_target": "T1, FLI1 (Homo sapiens, UniProt Q01543 1-452)", "T1 sequence": "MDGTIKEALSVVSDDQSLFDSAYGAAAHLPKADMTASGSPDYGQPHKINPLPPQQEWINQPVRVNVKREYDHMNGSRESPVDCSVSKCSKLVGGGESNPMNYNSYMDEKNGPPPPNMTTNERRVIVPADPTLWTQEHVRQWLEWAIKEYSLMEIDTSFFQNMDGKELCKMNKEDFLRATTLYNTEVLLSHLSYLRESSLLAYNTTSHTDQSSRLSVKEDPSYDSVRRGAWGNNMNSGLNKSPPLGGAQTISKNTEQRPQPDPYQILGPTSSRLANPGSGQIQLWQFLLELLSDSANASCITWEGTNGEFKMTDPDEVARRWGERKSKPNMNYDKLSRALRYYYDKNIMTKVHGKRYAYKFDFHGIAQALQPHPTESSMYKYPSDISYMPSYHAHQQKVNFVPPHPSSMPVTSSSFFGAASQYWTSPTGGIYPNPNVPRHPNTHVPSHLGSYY", "conditions": "protein: recombinant; tags: N-terminal GST; dsDNA, one strand shown", "outline": "(§1)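 After expression in yeast as GST fusions, human transcription factors were bound to glutathione beads, DNA-barcoded and mixed with a tag-only sample. The pools were incubated with 200 nmole of a 16-mer random double-stranded DNA library in Tris/NaCl/DTT/glycerol buffer (30 min, room temperature), washed and crosslinked with 0.1% formaldehyde. Proximity ligation with BsaI/T4 ligase ran for 1 h at 37 °C, before PCR amplification and sequencing on an Illumina NextSeq500. Binding signal is a hexamer's read frequency for a factor divided by its frequency for the tag-only sample.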"}, "ELK1": {"biological_target": "T2, ELK1 (Homo sapiens, UniProt P19419 1-428)", "T2 sequence": "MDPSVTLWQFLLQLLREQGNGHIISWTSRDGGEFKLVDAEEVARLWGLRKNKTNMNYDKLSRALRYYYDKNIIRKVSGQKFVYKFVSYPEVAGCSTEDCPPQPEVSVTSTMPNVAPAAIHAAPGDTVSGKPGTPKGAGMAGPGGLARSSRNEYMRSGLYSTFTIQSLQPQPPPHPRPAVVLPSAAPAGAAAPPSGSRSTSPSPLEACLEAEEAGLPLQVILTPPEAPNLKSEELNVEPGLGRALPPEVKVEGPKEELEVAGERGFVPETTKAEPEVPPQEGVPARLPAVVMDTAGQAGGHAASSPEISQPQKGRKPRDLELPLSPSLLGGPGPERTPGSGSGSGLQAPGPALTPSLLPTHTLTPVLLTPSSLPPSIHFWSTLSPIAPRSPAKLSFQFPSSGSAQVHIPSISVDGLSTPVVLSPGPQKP", "conditions": "protein: recombinant; tags: N-terminal GST; dsDNA, one strand shown", "outline": "as §1"}, "GABPA": {"biological_target": "T3, GABPA (Homo sapiens, UniProt Q06546 1-454)", "T3 sequence": "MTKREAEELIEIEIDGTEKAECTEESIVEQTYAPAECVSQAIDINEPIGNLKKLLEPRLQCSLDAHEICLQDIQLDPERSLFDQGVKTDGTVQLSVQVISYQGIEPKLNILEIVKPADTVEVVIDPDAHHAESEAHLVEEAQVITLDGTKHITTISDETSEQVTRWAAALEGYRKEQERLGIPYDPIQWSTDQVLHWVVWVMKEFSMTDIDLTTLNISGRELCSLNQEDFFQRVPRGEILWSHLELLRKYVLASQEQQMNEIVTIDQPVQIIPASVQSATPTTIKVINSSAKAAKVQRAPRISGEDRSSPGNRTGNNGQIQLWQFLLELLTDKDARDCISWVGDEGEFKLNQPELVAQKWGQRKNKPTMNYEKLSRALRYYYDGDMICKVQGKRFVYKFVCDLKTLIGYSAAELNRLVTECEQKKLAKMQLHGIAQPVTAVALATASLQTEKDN", "conditions": "protein: recombinant; tags: N-terminal GST; dsDNA, one strand shown", "outline": "as §1"}, "ERG": {"biological_target": "T4, ERG (Homo sapiens, UniProt P11308 1-479)", "T4 sequence": "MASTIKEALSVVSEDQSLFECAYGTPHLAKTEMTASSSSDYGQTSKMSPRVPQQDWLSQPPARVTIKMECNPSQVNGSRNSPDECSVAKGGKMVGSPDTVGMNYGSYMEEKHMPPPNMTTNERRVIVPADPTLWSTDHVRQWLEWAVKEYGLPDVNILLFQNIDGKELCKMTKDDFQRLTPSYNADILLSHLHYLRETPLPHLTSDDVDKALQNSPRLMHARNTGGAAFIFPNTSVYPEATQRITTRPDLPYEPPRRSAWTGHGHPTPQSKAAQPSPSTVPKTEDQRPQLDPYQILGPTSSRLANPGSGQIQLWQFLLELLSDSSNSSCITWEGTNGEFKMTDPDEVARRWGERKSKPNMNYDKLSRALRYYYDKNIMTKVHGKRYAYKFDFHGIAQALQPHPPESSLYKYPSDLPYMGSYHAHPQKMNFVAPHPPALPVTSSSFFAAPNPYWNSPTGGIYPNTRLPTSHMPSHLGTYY", "conditions": "protein: recombinant; tags: N-terminal GST; dsDNA, one strand shown", "outline": "as §1"}, "ELF1": {"biological_target": "ELF1 (Homo sapiens, UniProt P32519 1-619)", "sequence (P32519 whole entry)": "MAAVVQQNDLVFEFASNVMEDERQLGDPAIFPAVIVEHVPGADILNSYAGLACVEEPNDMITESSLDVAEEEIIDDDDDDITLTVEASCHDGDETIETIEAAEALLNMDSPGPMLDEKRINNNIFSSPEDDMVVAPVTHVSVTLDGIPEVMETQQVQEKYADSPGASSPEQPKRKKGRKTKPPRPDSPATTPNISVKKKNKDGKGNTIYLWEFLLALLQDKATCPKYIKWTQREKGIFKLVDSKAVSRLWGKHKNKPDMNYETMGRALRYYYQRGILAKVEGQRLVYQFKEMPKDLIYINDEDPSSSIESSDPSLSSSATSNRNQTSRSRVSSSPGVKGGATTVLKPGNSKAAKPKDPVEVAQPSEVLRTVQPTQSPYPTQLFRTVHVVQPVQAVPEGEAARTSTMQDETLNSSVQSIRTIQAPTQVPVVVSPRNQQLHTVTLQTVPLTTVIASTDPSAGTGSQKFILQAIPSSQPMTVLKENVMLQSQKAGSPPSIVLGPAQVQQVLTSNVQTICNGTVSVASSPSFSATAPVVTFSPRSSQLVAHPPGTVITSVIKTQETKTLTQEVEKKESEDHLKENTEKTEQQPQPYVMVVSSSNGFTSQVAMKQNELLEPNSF", "conditions": "protein: recombinant; tags: N-terminal GST; dsDNA, one strand shown", "outline": "as §1"}, "EHF": {"biological_target": "T5, EHF (Homo sapiens, UniProt Q9NZC4 1-300)", "T5 sequence": "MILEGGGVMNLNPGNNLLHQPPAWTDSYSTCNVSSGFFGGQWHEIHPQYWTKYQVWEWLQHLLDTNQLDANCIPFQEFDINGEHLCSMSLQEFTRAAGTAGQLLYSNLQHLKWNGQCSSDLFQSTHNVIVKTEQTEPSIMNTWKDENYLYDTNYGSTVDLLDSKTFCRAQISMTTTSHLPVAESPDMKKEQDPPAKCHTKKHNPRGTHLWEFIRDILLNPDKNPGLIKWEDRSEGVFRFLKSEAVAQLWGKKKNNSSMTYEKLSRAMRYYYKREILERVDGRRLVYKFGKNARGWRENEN", "conditions": "protein: recombinant; tags: N-terminal GST; dsDNA, one strand shown", "outline": "as §1"}, "SPI1": {"biological_target": "SPI1 (Homo sapiens, UniProt P17947 1-270)", "conditions": "protein: recombinant; tags: N-terminal GST; dsDNA, one strand shown", "outline": "as §1"}, "SPIB": {"biological_target": "SPIB (Homo sapiens, UniProt Q01892 1-262)", "sequence (Q01892 whole entry)": "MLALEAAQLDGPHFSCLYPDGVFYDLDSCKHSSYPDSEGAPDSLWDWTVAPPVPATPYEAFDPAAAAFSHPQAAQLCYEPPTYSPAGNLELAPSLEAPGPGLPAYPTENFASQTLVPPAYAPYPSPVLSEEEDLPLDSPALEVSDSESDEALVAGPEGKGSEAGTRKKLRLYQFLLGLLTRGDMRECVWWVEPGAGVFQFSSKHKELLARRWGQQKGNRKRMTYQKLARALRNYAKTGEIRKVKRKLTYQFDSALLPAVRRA", "conditions": "protein: recombinant; tags: N-terminal GST; dsDNA, one strand shown", "outline": "as §1"}, "ELK3": {"biological_target": "T6, ELK3 (Homo sapiens, UniProt P41970 1-407)", "T6 sequence": "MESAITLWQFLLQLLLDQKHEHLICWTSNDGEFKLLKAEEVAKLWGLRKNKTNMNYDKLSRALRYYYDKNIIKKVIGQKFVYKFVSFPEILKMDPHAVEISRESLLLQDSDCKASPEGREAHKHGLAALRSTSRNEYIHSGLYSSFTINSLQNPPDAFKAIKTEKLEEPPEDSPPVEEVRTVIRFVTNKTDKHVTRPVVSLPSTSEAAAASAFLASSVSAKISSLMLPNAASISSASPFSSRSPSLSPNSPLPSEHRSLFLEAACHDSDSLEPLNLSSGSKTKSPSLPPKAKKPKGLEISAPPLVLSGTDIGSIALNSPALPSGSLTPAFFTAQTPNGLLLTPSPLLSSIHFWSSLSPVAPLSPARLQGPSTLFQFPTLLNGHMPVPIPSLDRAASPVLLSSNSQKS", "conditions": "protein: recombinant; tags: N-terminal GST; dsDNA, one strand shown", "outline": "as §1"}, "ETV5": {"biological_target": "ETV5 (Homo sapiens, UniProt P41161 1-510)", "sequence (P41161 whole entry)": "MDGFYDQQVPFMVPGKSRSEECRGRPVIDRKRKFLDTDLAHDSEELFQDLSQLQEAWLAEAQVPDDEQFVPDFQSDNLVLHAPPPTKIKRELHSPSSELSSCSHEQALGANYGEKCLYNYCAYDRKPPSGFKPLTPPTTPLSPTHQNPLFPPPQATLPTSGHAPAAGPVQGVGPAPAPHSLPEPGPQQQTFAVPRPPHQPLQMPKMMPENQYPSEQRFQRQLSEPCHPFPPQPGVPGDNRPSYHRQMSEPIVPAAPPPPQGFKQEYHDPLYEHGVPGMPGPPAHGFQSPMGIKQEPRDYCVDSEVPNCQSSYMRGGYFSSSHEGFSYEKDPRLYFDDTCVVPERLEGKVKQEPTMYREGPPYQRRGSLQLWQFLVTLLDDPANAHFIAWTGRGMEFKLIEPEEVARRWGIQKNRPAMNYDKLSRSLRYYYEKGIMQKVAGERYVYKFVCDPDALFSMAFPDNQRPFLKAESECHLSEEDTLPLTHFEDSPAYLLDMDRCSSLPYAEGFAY", "conditions": "protein: recombinant; tags: N-terminal GST; dsDNA, one strand shown", "outline": "as §1"}, "HSF1": {"biological_target": "HSF1 (Homo sapiens, UniProt Q00613 1-529)", "sequence (Q00613 whole entry)": "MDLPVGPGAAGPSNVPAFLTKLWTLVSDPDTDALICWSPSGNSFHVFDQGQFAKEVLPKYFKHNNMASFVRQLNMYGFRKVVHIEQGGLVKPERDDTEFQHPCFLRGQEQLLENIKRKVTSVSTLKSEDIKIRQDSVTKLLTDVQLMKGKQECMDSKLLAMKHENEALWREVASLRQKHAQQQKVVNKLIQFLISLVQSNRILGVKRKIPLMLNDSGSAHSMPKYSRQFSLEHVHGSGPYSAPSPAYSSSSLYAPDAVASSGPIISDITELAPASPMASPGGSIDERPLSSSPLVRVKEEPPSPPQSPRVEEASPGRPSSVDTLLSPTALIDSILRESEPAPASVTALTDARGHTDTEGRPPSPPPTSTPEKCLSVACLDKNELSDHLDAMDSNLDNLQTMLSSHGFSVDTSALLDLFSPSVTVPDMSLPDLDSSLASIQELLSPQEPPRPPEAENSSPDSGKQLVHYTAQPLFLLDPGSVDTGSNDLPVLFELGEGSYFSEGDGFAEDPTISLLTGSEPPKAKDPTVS", "conditions": "protein: recombinant; tags: N-terminal GST; chain copies: 3; dsDNA, one strand shown", "outline": "as §1"}, "SPIC": {"biological_target": "T7, SPIC (Homo sapiens, UniProt Q8N5J4 1-248)", "T7 sequence": "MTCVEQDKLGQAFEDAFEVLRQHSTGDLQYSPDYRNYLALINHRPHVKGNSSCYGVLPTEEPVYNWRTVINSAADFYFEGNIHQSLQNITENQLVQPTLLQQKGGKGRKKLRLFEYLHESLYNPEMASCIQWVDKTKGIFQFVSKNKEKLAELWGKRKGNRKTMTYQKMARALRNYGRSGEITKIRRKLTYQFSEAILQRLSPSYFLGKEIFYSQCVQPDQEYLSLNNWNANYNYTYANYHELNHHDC", "conditions": "protein: recombinant; tags: N-terminal GST; dsDNA, one strand shown", "outline": "as §1"}, "ELF4": {"biological_target": "ELF4 (Homo sapiens, UniProt Q99607 1-663)", "sequence (Q99607 whole entry)": "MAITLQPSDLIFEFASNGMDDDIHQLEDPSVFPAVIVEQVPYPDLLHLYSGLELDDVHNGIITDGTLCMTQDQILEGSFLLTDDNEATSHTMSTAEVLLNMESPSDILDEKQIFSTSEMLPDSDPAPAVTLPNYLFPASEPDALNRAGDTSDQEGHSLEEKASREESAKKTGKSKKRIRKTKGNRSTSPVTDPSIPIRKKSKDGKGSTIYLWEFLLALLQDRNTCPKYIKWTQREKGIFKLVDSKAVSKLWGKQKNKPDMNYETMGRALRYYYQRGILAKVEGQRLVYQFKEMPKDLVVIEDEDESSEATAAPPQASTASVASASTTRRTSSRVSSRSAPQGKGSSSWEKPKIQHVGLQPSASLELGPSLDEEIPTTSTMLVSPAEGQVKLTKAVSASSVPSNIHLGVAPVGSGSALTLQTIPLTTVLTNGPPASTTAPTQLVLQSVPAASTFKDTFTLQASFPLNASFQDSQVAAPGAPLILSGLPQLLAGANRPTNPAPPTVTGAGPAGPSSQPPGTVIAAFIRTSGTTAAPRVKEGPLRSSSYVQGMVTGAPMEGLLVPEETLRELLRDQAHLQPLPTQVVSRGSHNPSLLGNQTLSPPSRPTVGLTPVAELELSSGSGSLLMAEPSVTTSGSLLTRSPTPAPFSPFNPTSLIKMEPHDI", "conditions": "protein: recombinant; tags: N-terminal GST; dsDNA, one strand shown", "outline": "as §1"}, "ELK4": {"biological_target": "T8, ELK4 (Homo sapiens, UniProt P28324-2 1-405)", "T8 sequence": "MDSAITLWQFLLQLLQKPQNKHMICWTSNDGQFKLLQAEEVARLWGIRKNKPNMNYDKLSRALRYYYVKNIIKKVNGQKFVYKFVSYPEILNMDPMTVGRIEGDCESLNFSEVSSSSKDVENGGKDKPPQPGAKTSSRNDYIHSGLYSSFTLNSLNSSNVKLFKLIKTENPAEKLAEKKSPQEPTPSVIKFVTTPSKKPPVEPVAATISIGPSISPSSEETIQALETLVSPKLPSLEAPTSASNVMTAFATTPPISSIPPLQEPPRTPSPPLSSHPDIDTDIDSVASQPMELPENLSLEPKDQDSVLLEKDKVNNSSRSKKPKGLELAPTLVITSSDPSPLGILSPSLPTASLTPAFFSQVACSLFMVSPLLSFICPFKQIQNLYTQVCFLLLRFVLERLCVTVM", "conditions": "protein: recombinant; tags: N-terminal GST; dsDNA, one strand shown", "outline": "as §1"}, "CRX": {"biological_target": "CRX (Homo sapiens, UniProt O43186 1-299)", "sequence (O43186 whole entry)": "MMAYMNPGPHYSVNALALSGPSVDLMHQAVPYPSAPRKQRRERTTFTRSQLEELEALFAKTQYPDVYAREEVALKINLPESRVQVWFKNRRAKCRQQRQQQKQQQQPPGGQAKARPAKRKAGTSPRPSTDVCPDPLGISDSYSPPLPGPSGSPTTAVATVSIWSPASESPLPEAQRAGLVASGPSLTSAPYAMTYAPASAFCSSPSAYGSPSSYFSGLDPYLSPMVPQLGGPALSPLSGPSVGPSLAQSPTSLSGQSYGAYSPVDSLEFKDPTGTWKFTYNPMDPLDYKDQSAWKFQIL", "conditions": "protein: recombinant; tags: N-terminal GST; dsDNA, one strand shown", "outline": "as §1"}, "ETV1": {"biological_target": "ETV1 (Homo sapiens, UniProt P50549 1-477)", "sequence (P50549 whole entry)": "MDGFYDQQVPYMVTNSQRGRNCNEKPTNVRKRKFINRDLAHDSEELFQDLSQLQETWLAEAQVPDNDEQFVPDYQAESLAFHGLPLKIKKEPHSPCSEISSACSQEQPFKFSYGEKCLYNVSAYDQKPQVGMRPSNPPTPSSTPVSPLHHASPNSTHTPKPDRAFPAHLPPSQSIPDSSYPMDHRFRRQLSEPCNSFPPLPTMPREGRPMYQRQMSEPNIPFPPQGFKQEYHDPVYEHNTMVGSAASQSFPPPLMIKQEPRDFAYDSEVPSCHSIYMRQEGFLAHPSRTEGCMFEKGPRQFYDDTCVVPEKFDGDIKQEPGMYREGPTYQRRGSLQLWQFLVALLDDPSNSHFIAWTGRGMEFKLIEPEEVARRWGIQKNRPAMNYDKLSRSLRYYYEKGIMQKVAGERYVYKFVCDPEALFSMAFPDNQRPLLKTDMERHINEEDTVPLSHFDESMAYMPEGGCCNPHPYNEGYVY", "conditions": "protein: recombinant; tags: N-terminal GST; dsDNA, one strand shown", "outline": "as §1"}}}
{"sequence": "GATAAT", "values": [{"measurement": "binding signal", "setting": "FLI1", "value": "1.04 fold enrichment (6-mer frequency, TF over GST control)"}, {"measurement": "binding signal", "setting": "ELK1", "value": "1.05 fold enrichment (6-mer frequency, TF over GST control)"}, {"measurement": "binding signal", "setting": "GABPA", "value": "1.13 fold enrichment (6-mer frequency, TF over GST control)"}, {"measurement": "binding signal", "setting": "ERG", "value": "1.03 fold enrichment (6-mer frequency, TF over GST control)"}, {"measurement": "binding signal", "setting": "ELF1", "value": "1.02 fold enrichment (6-mer frequency, TF over GST control)"}, {"measurement": "binding signal", "setting": "EHF", "value": "1.09 fold enrichment (6-mer frequency, TF over GST control)"}, {"measurement": "binding signal", "setting": "SPI1", "value": "1.09 fold enrichment (6-mer frequency, TF over GST control)"}, {"measurement": "binding signal", "setting": "SPIB", "value": "1.12 fold enrichment (6-mer frequency, TF over GST control)"}, {"measurement": "binding signal", "setting": "ELK3", "value": "1.12 fold enrichment (6-mer frequency, TF over GST control)"}, {"measurement": "binding signal", "setting": "ETV5", "value": "1.05 fold enrichment (6-mer frequency, TF over GST control)"}, {"measurement": "binding signal", "setting": "HSF1", "value": "1.98 fold enrichment (6-mer frequency, TF over GST control)"}, {"measurement": "binding signal", "setting": "SPIC", "value": "1.27 fold enrichment (6-mer frequency, TF over GST control)"}, {"measurement": "binding signal", "setting": "ELF4", "value": "1.1 fold enrichment (6-mer frequency, TF over GST control)"}, {"measurement": "binding signal", "setting": "ELK4", "value": "1.09 fold enrichment (6-mer frequency, TF over GST control)"}, {"measurement": "binding signal", "setting": "CRX", "value": "2.88 fold enrichment (6-mer frequency, TF over GST control)"}, {"measurement": "binding signal", "setting": "ETV1", "value": "1.14 fold enrichment (6-mer frequency, TF over GST control)"}]}
